Data on 40 molecules can be found in PubChem BioAssay (NCI).

Structures are written as SMILES. This is part of a sample that, as a whole, favours compounds with a hit. Of some 83,000 tested, about 20% had one in any assay.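 Treatment: one concentration, 48 hours, 96-well format. Scoring: percent growth, with anything below 10 considered active.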 Active and inactive are the calls of the source.

The assay deals with HL-60(TB) leukemia. In words: NCI-60 one-dose screen, 48 h (100 = growth as untreated, 0 = no growth, -100 = all killed). As to conditions: 10 µM unless noted.
Take `Oc1cncc(-c2ccc3ncnc(N4CCc5cc(F)c(Cl)cc54)c3c2)c1`: the growth was 84.7% (inactive).
As for `CC(=O)OC[C@@]1(C)C2CC[C@]3(C)C(CC=C4C5CC(C)(C)CC[C@]5(C(=O)Nc5cccc(C)c5)CC[C@]43C)[C@@]2(C)C[C@@H](OC(C)=O)[C@@H]1OC(C)=O` (stereo not given in full), the growth is 29.4% (inactive).
On to `COc1ccc(-c2ccnc(SCc3cc4cc(Cl)ccc4[nH]c3=O)n2)cc1`, for which the growth is 120% (inactive).
In the case of `O=C(NN1C(=O)/C(=C/C=C/c2ccc([N+](=O)[O-])o2)SC1=S)c1ccncc1`, the growth was -30.4% (active).
Then `COc1c(F)ccc(C(=O)Nc2ccc3nc(NC(=O)C4CCCN(S(=O)(=O)c5cccc(C(F)(F)F)c5)C4)sc3c2)c1F` (stereo not given), with 72.1% (inactive); and `CC1(C)CC[C@]2(C(=O)O)CC[C@]3(C)C(=CCC4[C@@]5(C)C[C@@H](O)[C@@H]6OC(c7ccccc7F)OC[C@@]6(C)C5CC[C@]43C)C2C1` (stereo not given in full), with 2.91% (active).
On to `COC1=C[C@]23CCC(=O)N2CCc2cc4c(cc2[C@@H]3[C@@H]1OC(=O)CCCC(C)C)OCO4`, for which the growth was 7.81% (active).
The result for `O=C(NN1C(=O)/C(=C/C=C/c2ccc([N+](=O)[O-])o2)SC1=S)c1ccc(Cl)cc1` reads -7.52% (active); that for `CN1CCN(Cc2ccc(NC(=O)c3cncc(C#Cc4cnc5ccc(N[C@H]6CCOC6)nn45)c3)cc2C(F)(F)F)CC1`, -54.4% (active); that for `Cc1cc2nc3c4ccccc4n(CCNCCN(C)C)c3nc2cc1C`, -0.721% (active).
In the case of `Cc1ccc(Cl)cc1NC(=O)N/C(N)=N/c1nc2ccccc2s1`, the growth is -44.9% (active).
As to `Cn1cc(-c2cc3nc(-c4c[nH]c5ccccc45)cc(N)n3n2)c2ccccc21`, the growth was -41.2% (active).
For the molecule `CCOC(=O)/C(F)=C/C1CC1C(c1ccccc1)c1ccccc1` (stereo not given), the growth was -7.32% (active).
The result for `Clc1cccc(-c2ccc(OCCCN3CCN(c4ccncc4)CC3)cc2)c1` reads -53.9% (active); that for `Cc1ccc(NCC(=O)Nn2c(COc3ccccc3)nc3ccccc3c2=O)cc1`, 93.9% (inactive).
As to `O=C(CSc1nnc(-c2ccc3nc(-c4ccccc4)[nH]c3c2)o1)Nc1ccc(Cl)cc1`, the growth was 46.7% (inactive).
In the case of `CCCCSc1nc(Nc2ccc(S(N)(=O)=O)cc2)c(C#N)c(-c2ccc(Cl)cc2)n1`, the growth is 62.9% (inactive).
Then `COc1ccc(-c2ccc(/C=N/NC(=O)c3[nH]c4ccc(Br)cc4c3-c3ccccc3)s2)cc1`, with 95.6% (inactive); and `O=C1S/C(=C\c2ccc([N+](=O)[O-])cc2)C(=O)N1CCN1CCCCC1`, with 98.6% (inactive); and `COc1ccc(C(=O)c2c(N)c(C#N)cn2-c2ccc([N+](=O)[O-])cc2)cc1`, with 97.5% (inactive).
For the molecule `O=c1c2ccccc2nc(COc2ccccc2)n1/N=C/c1ccc(F)cc1`, the growth was 94.8% (inactive).
Then `O=C(N/C(=C1/OCCN1Cc1ccccc1)[P+](c1ccccc1)(c1ccccc1)c1ccccc1)c1ccccc1`, with -13.1% (active); and `COc1ccc(C2OC[C@@]3(C)C4CC[C@]5(C)C(CC=C6C7CC(C)(C)CC[C@]7(C(=O)O)CC[C@]65C)[C@@]4(C)C[C@@H](O)[C@@H]3O2)cc1` (stereo not given in full), with 46.9% (inactive); and `COc1ccc(C2c3sc4ccc(C)cc4c3Oc3nc(N)nc(N)c32)cc1` (stereo not given), with 84.8% (inactive).
Regarding `COc1ccc2[nH]c(O)c(N=Nc3nc(-c4ccc(C#N)cc4)cs3)c2c1`, the growth is 84.4% (inactive).
Then `CN(C)c1nc(NCCNS(=O)(=O)c2ccc(C3=Nc4c(N)nc(N)nc4NC(c4ccc(Cl)cc4)C3)cc2)nc(Nc2ccc(F)cc2)n1` (stereo not given), with -13.8% (active).
In the case of `Cc1ccc(Cc2cnc(NC(=O)c3ccc(/C=C4\SC(=S)N(C)C4=O)cc3)s2)cc1`, the growth was 18% (inactive).
`O=C(N=Nc1c(O)[nH]c2ccc(Br)cc12)c1ccc2nc(-c3ccc(Cl)cc3)[nH]c2c1`: the growth was 20.9% (inactive).
Then `COc1cc(C2CC(c3ccccc3)=Nc3c(N)nc(N)nc3N2)ccc1Oc1nc(NCCO)nc(N2CCOCC2)n1` (stereo not given), with 93.5% (inactive); and `COc1ccc2[nH]c(=O)cc(-n3ncc(C(=O)/C=C/c4cc(OC)c(OC)c(OC)c4)c3C)c2c1`, with -33.4% (active); and `COc1ccc(-c2nc(-c3ccccc3)c(-c3ccccc3)n2-c2ccc(S(=O)(=O)Nc3ncccn3)cc2)cc1OC`, with 89% (inactive).
Regarding `C=C1CC[C@@H]2[C@]3(C)COC(c4ccccc4)O[C@@H]3CC[C@@]2(C)[C@@H]1C/C=C1/C(=O)OCC1OC(C)=O` (stereo not given in full), the growth was -52.4% (active).
Then `CCOC(=O)/C(F)=C/C1CC1C1CCN(C(=O)OC(C)(C)C)CC1` (stereo not given), with 102% (inactive).
The result for `COc1ccc(-c2cc(C(=O)Oc3ccc(C=O)cc3OC)nn2-c2ccc(S(C)(=O)=O)cc2)cc1` reads 86.5% (inactive); that for `COc1cc(/C=C/C(=O)c2ccc(S(=O)(=O)NCCNc3nc(Nc4ccc(F)cc4)nc(N(C)C)n3)cc2)cc(OC)c1OC`, -4.97% (active); that for `Nc1nc2cc(-c3ccc4ncnc(NCc5ccccc5)c4c3)ccc2o1`, -43.8% (active).
Regarding `Nc1nc(-c2ccccc2)cc(-c2cc3ccccc3nc2Cl)n1`, the growth was 51.6% (inactive).
The result for `COc1ccc(-c2nc3ccccc3n2CC(=O)N=Nc2c(O)[nH]c3ccc(OC)cc23)cc1` reads 37.6% (inactive).
`COc1cc(C2CC(c3cc(OC)c(OC)c(OC)c3)=NN2C(C)=O)ccc1OCc1ccc(F)cc1` (stereo not given): the growth was 37.3% (inactive).
Then `CS(=O)(=O)Nc1ccc(-c2ccc3c(c2)ncn3-c2ccc(NC(=O)Nc3ccc(Br)cc3)cc2)cc1`, with -42% (active).
